Where “and” joins values, the source holds several entries; their conditions need not be identical. Equal values may be shown once. Records with an inconclusive call do not appear. More than one record can exist for a structure, and the calls need not agree. Calls of active or inactive are those of the source. Unless noted, the call rests on the fitted dose curve; in most records, active means well fitted curve in the direction sought with a large enough effect in the repeat runs; inconclusive means weak or mixed curves; inactive means no such curve, though single readings can be large; an effect the other way counts as inactive or inconclusive.

Potency, max activation and outcome data for 7 molecules are collected here from PubChem BioAssay (Tox21).

For experiment [1], the target named is Thyrotropin-releasing hormone receptor (Homo sapiens) (UniProt P34981). Nature of the experiment: qHTS assay to identify small molecule agonists of the thyrotropin-releasing hormone receptor (TRHR) signaling pathway (AID 1346891; calls by dose curve; further: series mostly up to about 58 µM). The method in brief:
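Intracellular calcium rise, read as fluorescence every second for 3 min, served as the agonist signal in dye-loaded HEK293 cells expressing TRHR; each compound ran at 15 concentrations in triplicate.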

A short description of experiment [2]: Human pregnane X receptor (PXR) small molecule agonists, qHTS cell viability counter screen (AID 1346977). Further: nearly all actives have a fitted effect of over 50% in size. In short, it runs like this:
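PXR-Luc HepG2, 2,000 cells/well, 5% charcoal-stripped FBS; 5hr settle; cpd 24hr, 37C/5% CO2; CellTiter-Fluor at 23hr, read 1hr later (fluorescence).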

A short description of experiment [3]: Caspase-3/7 induction in HepG2 cells by small molecules, qHTS assay (AID 1346978). Further: nearly all actives have a fitted effect of over 15% in size. In short, it runs like this: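 Caspase-3/7 induction was measured by Caspase-Glo 3/7 luminescence (30 min, room temperature) after a 17 hr compound exposure of wild-type HepG2 cells seeded at 2,000 per well and pre-incubated 5 hr.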
(qHTS replaces the single test concentration by a dilution series.)

Experiment [4] is described as follows: Caspase-3/7 induction in CHO-K1 cells by small molecules, qHTS cell viability counter screen (AID 1346979). Further: nearly all actives have a fitted effect of over 35% in size. The method in brief: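 Cells (CHO-K1, wild type) are plated at 1,500 per well and incubated 5hr. Test compounds in DMSO are then pinned in, followed by 16hr at 37C and 5% CO2. Viability is read by CellTiter-Fluor fluorescence after 1hr.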
A short description of experiment [5]: Caspase-3/7 induction in CHO-K1 cells by small molecules, qHTS assay (AID 1346980). Further: nearly all actives have a fitted effect of over 15% in size. The method in brief:
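Luminescent Caspase-Glo 3/7 read (30min, room temperature) quantified apoptosis induction. Cells were wild-type CHO-K1, treated with compound for 17hr at 37 C and 5% CO2.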

Experiment [6] in a line: Caspase-3/7 induction in HepG2 cells by small molecules, qHTS cell viability counter screen (AID 1346981). Further: series mostly up to about 92 µM; nearly all actives have a fitted effect of over 30% in size. The method in brief: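 In this quantitative HTS counter screen, compounds delivered in DMSO were left on unmodified HepG2 cells for 16 hr at 37 C. Viability was then determined fluorometrically with CellTiter-Fluor, in parallel with caspase-3/7 induction in the same wells.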

The target of experiment [7] is Nuclear receptor subfamily 1 group I member 2 (Homo sapiens) (UniProt O75469). In words: Human pregnane X receptor (PXR) small molecule agonists, qHTS assay (AID 1346982). Further: nearly all actives have a fitted effect of over 35% in size. The method in brief: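 Reporter HepG2 cells expressing PXR-Luc are cultured in charcoal-stripped FBS (5%), treated with compounds for 24 hr at 37 C, and assayed by ONE-Glo luminescence after 30 min at room temperature.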

In experiment [8] the target is Cytochrome P450 2D6 (Homo sapiens) (UniProt P10635). In words: Cytochrome P450 Family 2 Subfamily D Member 6 (CYP2D6) small molecule antagonists: luciferase reporter qHTS assay (AID 1671196). Further: nearly all actives have a fitted effect of over 50% in size. Further: potency means the concentration at half of the fitted maximal effect. The method in brief: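 Test chemicals meet CYP2D6 plus proluciferin substrate (10 min, RT); NADPH regenerating solution then drives turnover for 1 h. Detection reagent halts the reaction; luminescence measured after 20 min.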
On the technique in general: Reporter assays use an easily measured gene product as a stand-in for the process of interest.

The target in experiment [9] is Cytochrome P450 2C19 (Homo sapiens) (UniProt P33261). In words: Cytochrome P450 Family 2 Subfamily C Member 19 (CYP2C19) small molecule antagonists: luciferase reporter qHTS assay (AID 1671197). Further: nearly all actives have a fitted effect of over 65% in size. Further: potency means the concentration at half of the fitted maximal effect. The method in brief:
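Compounds were tested on CYP2C19 activity via proluciferin conversion to luciferin. The 37C, 1 h reaction followed NADPH addition; detection reagent stopped it.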

The target of experiment [10] is Cytochrome P450 2C9 (Homo sapiens) (UniProt P11712). Nature of the experiment: Cytochrome P450 Family 2 Subfamily C Member 9 (CYP2C9) small molecule antagonists: luciferase reporter qHTS assay (AID 1671198). Further: nearly all actives have a fitted effect of over 50% in size. Further: potency means the concentration at half of the fitted maximal effect. In short, it runs like this:
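Enzyme-substrate mix preincubated with compound 10 min at room temperature; reaction started with NADPH regeneration solution, 1 h 37C. Luminescent luciferin product read after 20 min detection reagent.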

In experiment [11] the target is Cytochrome P450 1A2 (Homo sapiens) (UniProt P05177). Nature of the experiment: Cytochrome P450 Family 1 Subfamily A Member 2 (CYP1A2) small molecule antagonists: luciferase reporter qHTS assay (AID 1671199). Further: nearly all actives have a fitted effect of over 50% in size. Further: potency means the concentration at half of the fitted maximal effect. The method in brief: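 Steps: enzyme-substrate mix dispensed; test compounds and furafylline control pinned in; 10 min room temperature; NADPH regeneration solution added, 1 h; reaction stopped with luciferin detection reagent; luminescence read after 20 min.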

In experiment [12] the target is Voltage-gated inwardly rectifying potassium channel KCNH2 (Homo sapiens) (UniProt Q12809). Nature of the experiment: Human Ether-a-go-go-Related Gene (hERG) channel small molecule antagonists: fluorescence cell-based qHTS assay (AID 1671200). The method in brief:
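Channel function was assessed by thallium flux. Cells seeded the previous day and kept at 37 C took up FluxOR II dye over 1 h in the dark at room temperature, then sat another 10 min before stimulation.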
For orientation: The hERG channel carries a current that helps repolarise heart muscle cells.

Experiment [13] addresses Cytochrome P450 3A4 (Homo sapiens) (UniProt P08684). Nature of the experiment: Cytochrome P450 Family 3 Subfamily A Member 4 (CYP3A4) small molecule antagonists: luciferase reporter qHTS assay (AID 1671201). In short, it runs like this: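 Compounds in DMSO were pin-transferred onto CYP3A4 enzyme-substrate mix and held 10 min at room temperature. NADPH regenerating solution started the reaction for 1 h; luciferin detection reagent stopped it, and luminescence was read after 20 min.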

For experiment [14], the target named is Nuclear receptor subfamily 1 group I member 2 (Rattus norvegicus) (UniProt Q9R1A7). Nature of the experiment: Rat pregnane X receptor (rPXR) activation by small molecules, qHTS assay (AID 1346983). Further: nearly all actives have a fitted effect of over 20% in size. To be noted: rPXR luciferase reporter cells, One-Glo luminescence, 24 h; max activation: stronger effect = higher value. The method in brief:
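Luminescent readout (One-Glo luciferase, 30 min room temperature) followed 24 hr compound treatment at 37 C of rPXR cells plated 2,000 per well and preincubated 5hr; qHTS format with compounds delivered in DMSO.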

Experiment [15] deals with Nuclear receptor subfamily 1 group I member 2 (Homo sapiens) (UniProt O75469). In words: CYP3A4 induction through human pregnane X receptor (PXR) by small molecules, qHTS assay (AID 1346984). Further: nearly all actives have a fitted effect of over 40% in size. In short, it runs like this:
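Induction measured in HepG2-based DPX-2 cells co-expressing human PXR and a CYP3A4 promoter-driven luciferase. After a 24-hour compound exposure, cells received CYP3A4 luciferin substrate at 3uM final for 3 hours, and light output was then recorded.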

Experiment [16] shares this target. In words: Human pregnane X receptor (PXR) activation by small molecules, qHTS assay (AID 1346985). Further: nearly all actives have a fitted effect of over 40% in size. In short, it runs like this:
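DPX-2 cells (HepG2 co-transfected with a PXR response element and a CYP3A4-promoter luciferase construct) were seeded at 2,000 per well, rested 5 hr at 37C, then exposed to DMSO-dissolved compounds for 24 hr. Activation was read as luciferase luminescence.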
On the % scale 0 is the no-effect control and ±100 the full control effect.

Chain of Voltage-gated inwardly rectifying potassium channel KCNH2 (Homo sapiens) (Q12809 whole entry, looked up): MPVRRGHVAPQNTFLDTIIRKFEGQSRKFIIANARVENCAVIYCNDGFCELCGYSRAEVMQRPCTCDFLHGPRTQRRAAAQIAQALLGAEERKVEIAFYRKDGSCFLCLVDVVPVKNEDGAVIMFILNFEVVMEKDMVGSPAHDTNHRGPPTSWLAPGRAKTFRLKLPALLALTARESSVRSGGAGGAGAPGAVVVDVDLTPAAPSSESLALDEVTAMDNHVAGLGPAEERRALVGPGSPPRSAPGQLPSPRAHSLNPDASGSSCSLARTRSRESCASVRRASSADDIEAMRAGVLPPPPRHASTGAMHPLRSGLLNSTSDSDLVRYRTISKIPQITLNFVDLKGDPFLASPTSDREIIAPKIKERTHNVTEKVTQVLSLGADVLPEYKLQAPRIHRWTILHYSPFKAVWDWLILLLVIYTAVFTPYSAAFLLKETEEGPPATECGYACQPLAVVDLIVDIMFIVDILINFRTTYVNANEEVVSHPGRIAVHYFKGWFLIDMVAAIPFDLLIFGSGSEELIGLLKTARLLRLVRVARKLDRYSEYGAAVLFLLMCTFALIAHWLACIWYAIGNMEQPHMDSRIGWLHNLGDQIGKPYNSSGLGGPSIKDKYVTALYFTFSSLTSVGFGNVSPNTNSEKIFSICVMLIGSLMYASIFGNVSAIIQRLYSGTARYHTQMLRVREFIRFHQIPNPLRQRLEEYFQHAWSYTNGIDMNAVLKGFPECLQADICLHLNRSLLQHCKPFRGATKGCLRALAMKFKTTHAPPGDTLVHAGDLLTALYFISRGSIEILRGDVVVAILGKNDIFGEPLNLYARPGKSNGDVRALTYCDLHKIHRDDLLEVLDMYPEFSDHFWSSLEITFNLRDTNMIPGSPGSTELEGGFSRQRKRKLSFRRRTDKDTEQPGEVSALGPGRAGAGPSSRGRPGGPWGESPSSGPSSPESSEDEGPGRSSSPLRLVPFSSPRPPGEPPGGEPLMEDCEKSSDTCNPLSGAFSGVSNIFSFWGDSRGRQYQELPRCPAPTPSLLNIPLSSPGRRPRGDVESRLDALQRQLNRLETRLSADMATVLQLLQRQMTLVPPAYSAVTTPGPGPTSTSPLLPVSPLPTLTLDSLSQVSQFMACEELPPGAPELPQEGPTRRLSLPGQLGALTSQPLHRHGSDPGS
Chain of Nuclear receptor subfamily 1 group I member 2 (Homo sapiens) (O75469 whole entry, looked up): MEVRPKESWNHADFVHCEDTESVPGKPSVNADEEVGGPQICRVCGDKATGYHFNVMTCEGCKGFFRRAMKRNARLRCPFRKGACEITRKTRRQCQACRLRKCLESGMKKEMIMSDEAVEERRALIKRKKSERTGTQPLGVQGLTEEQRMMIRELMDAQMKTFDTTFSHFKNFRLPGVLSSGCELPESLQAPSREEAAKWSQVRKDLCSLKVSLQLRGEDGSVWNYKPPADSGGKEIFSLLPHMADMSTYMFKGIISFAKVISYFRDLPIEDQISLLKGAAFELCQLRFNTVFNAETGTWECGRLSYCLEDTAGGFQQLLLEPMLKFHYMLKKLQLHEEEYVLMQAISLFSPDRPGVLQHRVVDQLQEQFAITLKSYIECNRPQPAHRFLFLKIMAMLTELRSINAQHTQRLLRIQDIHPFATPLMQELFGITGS
Chain of Cytochrome P450 2D6 (Homo sapiens) (P10635 whole entry, looked up): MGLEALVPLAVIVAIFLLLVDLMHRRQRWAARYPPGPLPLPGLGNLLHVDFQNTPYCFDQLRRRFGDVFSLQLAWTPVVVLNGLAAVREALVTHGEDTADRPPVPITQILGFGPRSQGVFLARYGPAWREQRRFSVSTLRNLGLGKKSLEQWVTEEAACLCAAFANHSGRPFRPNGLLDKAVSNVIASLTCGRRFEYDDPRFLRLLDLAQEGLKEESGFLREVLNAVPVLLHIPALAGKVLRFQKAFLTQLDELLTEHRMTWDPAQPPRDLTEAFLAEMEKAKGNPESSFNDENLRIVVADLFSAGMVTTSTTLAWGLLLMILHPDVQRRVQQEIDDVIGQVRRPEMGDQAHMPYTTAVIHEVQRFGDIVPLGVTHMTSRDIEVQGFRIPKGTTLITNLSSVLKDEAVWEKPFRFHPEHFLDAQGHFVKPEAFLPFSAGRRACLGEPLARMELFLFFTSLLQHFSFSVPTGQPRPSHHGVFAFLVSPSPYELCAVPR
Chain of Cytochrome P450 3A4 (Homo sapiens) (P08684 whole entry, looked up): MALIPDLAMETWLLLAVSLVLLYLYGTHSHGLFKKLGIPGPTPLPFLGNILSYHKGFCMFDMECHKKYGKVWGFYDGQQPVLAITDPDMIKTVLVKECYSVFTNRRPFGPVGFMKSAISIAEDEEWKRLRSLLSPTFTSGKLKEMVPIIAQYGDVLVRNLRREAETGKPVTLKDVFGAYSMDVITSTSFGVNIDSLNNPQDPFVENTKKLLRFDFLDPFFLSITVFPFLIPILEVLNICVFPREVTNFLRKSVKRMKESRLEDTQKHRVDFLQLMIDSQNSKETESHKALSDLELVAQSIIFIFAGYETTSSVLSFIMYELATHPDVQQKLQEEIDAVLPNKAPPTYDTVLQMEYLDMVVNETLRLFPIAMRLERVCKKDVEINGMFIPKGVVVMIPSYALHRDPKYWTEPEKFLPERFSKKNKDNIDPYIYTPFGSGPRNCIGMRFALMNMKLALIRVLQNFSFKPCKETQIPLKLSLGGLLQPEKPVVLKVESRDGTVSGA
Chain of Thyrotropin-releasing hormone receptor (Homo sapiens) (P34981 whole entry, looked up): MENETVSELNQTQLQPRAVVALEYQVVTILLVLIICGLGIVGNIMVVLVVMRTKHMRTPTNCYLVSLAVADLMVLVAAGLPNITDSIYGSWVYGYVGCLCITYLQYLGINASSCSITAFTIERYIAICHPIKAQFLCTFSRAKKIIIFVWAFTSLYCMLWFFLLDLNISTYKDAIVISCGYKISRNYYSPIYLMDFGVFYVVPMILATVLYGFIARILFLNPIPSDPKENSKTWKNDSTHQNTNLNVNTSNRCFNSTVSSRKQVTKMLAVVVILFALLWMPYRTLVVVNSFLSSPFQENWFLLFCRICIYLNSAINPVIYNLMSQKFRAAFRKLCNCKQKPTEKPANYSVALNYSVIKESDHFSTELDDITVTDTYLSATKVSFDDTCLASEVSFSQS
Chain of Cytochrome P450 1A2 (Homo sapiens) (P05177 whole entry, looked up): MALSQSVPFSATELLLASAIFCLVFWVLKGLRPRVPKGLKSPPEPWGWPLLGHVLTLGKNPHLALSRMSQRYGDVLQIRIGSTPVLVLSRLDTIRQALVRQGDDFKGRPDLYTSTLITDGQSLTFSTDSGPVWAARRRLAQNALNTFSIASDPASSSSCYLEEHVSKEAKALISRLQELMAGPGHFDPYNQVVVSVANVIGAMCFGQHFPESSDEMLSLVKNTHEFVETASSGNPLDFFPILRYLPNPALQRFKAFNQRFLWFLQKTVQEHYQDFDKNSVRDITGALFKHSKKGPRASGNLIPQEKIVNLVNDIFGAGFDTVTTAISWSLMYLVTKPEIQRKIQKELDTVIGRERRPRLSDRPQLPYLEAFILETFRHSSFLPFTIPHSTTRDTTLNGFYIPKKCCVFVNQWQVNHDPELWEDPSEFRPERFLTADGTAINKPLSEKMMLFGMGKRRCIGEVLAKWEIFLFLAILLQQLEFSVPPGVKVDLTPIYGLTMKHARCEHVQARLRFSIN
Chain of Nuclear receptor subfamily 1 group I member 2 (Rattus norvegicus) (Q9R1A7 whole entry, looked up): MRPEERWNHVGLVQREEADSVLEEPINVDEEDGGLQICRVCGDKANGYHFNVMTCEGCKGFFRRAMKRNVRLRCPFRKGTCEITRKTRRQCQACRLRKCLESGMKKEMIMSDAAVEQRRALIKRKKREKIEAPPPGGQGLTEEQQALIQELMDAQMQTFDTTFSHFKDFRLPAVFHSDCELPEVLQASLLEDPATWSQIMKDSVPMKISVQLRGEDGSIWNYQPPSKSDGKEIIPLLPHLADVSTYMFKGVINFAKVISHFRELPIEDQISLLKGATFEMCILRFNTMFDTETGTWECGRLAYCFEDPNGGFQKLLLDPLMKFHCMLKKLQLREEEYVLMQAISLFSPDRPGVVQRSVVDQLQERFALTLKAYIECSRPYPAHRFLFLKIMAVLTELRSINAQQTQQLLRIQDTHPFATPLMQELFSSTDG
Chain of Cytochrome P450 2C9 (Homo sapiens) (P11712 whole entry, looked up): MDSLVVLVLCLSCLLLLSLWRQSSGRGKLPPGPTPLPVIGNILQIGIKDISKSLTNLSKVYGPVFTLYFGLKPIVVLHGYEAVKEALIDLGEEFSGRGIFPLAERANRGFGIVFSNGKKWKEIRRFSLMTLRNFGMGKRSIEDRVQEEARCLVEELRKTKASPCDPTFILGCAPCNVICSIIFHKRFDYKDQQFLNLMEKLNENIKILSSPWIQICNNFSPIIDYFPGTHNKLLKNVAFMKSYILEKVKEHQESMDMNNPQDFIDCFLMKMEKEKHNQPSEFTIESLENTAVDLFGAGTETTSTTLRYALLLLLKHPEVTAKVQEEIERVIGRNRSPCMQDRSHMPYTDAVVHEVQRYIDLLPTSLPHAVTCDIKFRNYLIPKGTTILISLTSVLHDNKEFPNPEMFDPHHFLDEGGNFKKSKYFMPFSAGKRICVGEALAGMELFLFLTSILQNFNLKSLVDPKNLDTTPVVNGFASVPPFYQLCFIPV
Chain of Cytochrome P450 2C19 (Homo sapiens) (P33261 whole entry, looked up): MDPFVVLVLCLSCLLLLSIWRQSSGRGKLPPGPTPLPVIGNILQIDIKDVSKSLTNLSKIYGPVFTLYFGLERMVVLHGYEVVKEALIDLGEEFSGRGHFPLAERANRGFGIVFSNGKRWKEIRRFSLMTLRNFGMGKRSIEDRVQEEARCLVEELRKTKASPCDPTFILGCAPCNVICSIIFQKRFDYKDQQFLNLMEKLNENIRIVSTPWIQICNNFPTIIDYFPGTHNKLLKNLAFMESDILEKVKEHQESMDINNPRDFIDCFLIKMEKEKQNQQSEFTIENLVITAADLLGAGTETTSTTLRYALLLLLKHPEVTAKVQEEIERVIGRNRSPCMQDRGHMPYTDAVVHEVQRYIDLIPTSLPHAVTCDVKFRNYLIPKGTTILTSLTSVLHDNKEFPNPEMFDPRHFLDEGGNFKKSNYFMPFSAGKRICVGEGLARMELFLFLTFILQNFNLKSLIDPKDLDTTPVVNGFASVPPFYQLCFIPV

In the case of `CCCCC(CC)COC(C)=O` (stereo unspecified), the Potency result in experiment [1], in [2], in [3], in experiment [4], in [5] and in [6] was “inactive” throughout. Besides, the Potency result in [7], in experiment [8], in [9], in experiment [10], in experiment [11] and in experiment [12] was “inactive” throughout. Moreover, the Potency result in experiment [13] was “inactive”.
Turning to `COCC(C)O` (stereo unspecified), the Potency entry in experiment [1], in experiment [2], in experiment [3], in [4], in experiment [5] and in experiment [6] was “inactive” throughout. Also, the Potency result in experiment [7], in [8], in [9], in experiment [10], in experiment [11] and in experiment [12] was “inactive” each time. Besides, in [13], the Potency result is “inactive”.
With `Cc1cc(O)cc(C)c1Cl`, the Potency entry in experiment [1], in experiment [2], in [3], in experiment [4], in experiment [5] and in experiment [6] was “inactive” throughout. The Potency result in experiment [7], in experiment [8], in [9], in experiment [10], in experiment [12] and in experiment [13] was “inactive” in each case. Moreover, the max activation in [14] was -1.35% (inactive). For the same molecule, the result in experiment [15] and in [16] was inactive. Moreover, in experiment [11], the Potency was 25.2 µM (active) and 15.5 µM (active).
Regarding `Nc1cc(-c2ccncc2)c[nH]c1=O`, the Potency result in experiment [1], in experiment [2], in [3], in [4], in experiment [5] and in [6] was “inactive” in each case. For the same molecule, the Potency result in experiment [7] and in [12] was “inactive” in each case. Moreover, the max activation in experiment [14] is -1.94% (inactive). Further, the result in [15] and in experiment [16] was inactive. Moreover, the Potency is 31.7 µM (active) and 17.4 µM (active) in [8]; 8.94 µM (active) and 3.89 µM (active) in experiment [9]; 14.2 µM (active) and 12.3 µM (active) in [10]; 35.6 µM (active) in experiment [11].
Turning to `O=S(=O)(O)CCS`, the Potency result in [1], in experiment [2], in experiment [3], in experiment [4], in experiment [5] and in experiment [6] was “inactive” each time. Further, the Potency result in [7], in experiment [9], in experiment [11], in experiment [12] and in [13] was “inactive” throughout. The max activation in [14] is -3.83% (inactive). The call in [15] and in [16] was inactive. In addition, the Potency in experiment [8] was 31.3 µM (active) and inactive.
As for `C[C@@H]1O[C@@H](OC[C@H]2O[C@@H](Oc3c(-c4ccc(O)c(O)c4)oc4cc(O)cc(O)c4c3=O)[C@H](O)[C@@H](O)[C@@H]2O)[C@H](O)[C@H](O)[C@H]1O`, the Potency result in [1], in experiment [2], in experiment [3], in experiment [4], in [5] and in experiment [6] was “inactive” each time. In addition, the Potency entry in experiment [7], in experiment [8], in [9], in [10], in experiment [11] and in experiment [12] was “inactive” throughout. For the same molecule, the Potency result in experiment [13] was “inactive”. Moreover, the max activation in experiment [14] was -1.22% (inactive). Further, the molecule was called inactive in experiment [15] and in [16].
Regarding `CCC(C)C=O` (stereo unspecified), the Potency entry in [1], in experiment [2], in [3], in experiment [4], in [5] and in [6] was “inactive” in each case. Further, the Potency result in experiment [7], in experiment [8], in [10], in [11], in experiment [12] and in [13] was “inactive” in each case. The Potency in experiment [9] is 39.9 µM (active) and inactive.
